# The full list was thinned out, with hits kept by preference.
# ALOX15B inhib – qHTS Assay for Inhibitors of 15-hLO-2 (15-human lipoxygenase 2) | Polyunsaturated fatty acid lipoxygenase ALOX15B (Homo sapiens), O15296 | Potency, µM (doses to about 57.1 µM), without a hit: at the highest dose activity change, negative = inhibition, usual class: inhibitors | 110,000 compounds, 0.56% hits | AID 881, 2007 | purified 15hLO-2, xylenol orange hydroperoxide absorbance; note: potency is the fitted concentration of half-maximal effect; nearly all actives have a fitted effect of over 60% in size
#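 Purified human 15hLO-2 (50 nM final) preincubated with compounds 15 min at room temperature in 25 mM Hepes pH 7.5, 0.01% Triton X-100, then 45 uM arachidonic acid added for 90 min; hydroperoxide detected via ferrous/xylenol orange, 573/405 nm absorbance ratio.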
# PNC inhibitor – High Content Assay for Compounds that inhibit the Assembly of the Perinucleolar Compartment; PC3M PTB-GFP, PNC prevalence imaging, 16 h; hits give low values; activity change (PNC), negative = inhibition, % at 10 µM; 140,000 compounds, 3.1% hits; AID 2417, 2010;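 active = readout at or below -70, meaning at least 70% loss of cells showing the perinucleolar compartment, a nuclear body marking cancer cells; inconclusive = readout between -30 and a set limit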;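 note: plate controls were DMSO wells for no effect and camptothecin positive control wells for full effect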
#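 Read-out is percentage of cells bearing a perinucleolar compartment, from automated 20x imaging of fixed, Hoechst-stained PC3M PTB-GFP cells. Cells were seeded 4 h, then exposed 16 h to compound (23 nl of library stock) in duplicate plates.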
# IMPase Li cell – qHTS Assay for Identifying the Cell-Membrane Permeable IMPase Inhibitors: Potentiation with Lithium. Potency, µM (top dose mostly 59.4 µM), without a hit: top-dose activity, negative = IMPase inhibition, hits mostly inhibitors. 210,000 compounds, 0.35% hits. AID 1457, 2008. CHO-M1 cells, IP1 TR-FRET (IP-One), carbachol + lithium;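 note: IP1 builds up when IMPase is blocked and the TR-FRET signal falls; potency is the fitted concentration of half-maximal effect; plate controls were basal vehicle for no effect and high inhibitor control for full effect; nearly all actives have a fitted effect of over 50% in size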
#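 Readout is a homogeneous TR-FRET IP1 immunoassay (Ex 320, Em 665 and 620), where raised cytosolic IP1 lowers signal. Cells were CHO-M1 treated 30 min at 37C with test compounds plus a little lithium; AC50 values came from Hill-equation fitting.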
# 12-hLO inh – qHTS Assay for Inhibitors of 12-hLO (12-human lipoxygenase); Polyunsaturated fatty acid lipoxygenase ALOX12 (Homo sapiens), P18054; purified 12-hLO, xylenol orange hydroperoxide absorbance; Potency, µM (titrated, usually from 57.1 µM), for the others: at the top dose activity change, negative = inhibition, usual class: inhibitors; 150,000 compounds, 0.12% hits; AID 1452, 2008; note: potency is the fitted concentration of half-maximal effect; nearly all actives have a fitted effect of over 55% in size
#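 Hydroperoxide formation by human 12-lipoxygenase from 40 uM arachidonic acid was followed colorimetrically via ferric-xylenol orange complex, using the 573/405 nm absorbance ratio. Enzyme concentration was 150 nM, with 30 min reaction at room temperature.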
# IMPase inh – qHTS Assay for Identifying the Cell-Membrane Permeable IMPase Inhibitors. Inositol monophosphatase 1 (Rattus norvegicus), P97697. CHO-M1 cells, IP1 accumulation, HTRF TR-FRET ratio. 120,000 tested, under 10 active. inhibition (IP1 accumulation), % at 46.1 µM; active = well fitted curve in the direction sought with a large enough effect in the signal ratio, not every such curve was filed as active; inconclusive = small, poorly fitted or top-dose-only effect, or a change in a side signal; inactive = no such curve, though single readings can be large or run the other way; the % refers to the signal ratio;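 note: cells stimulated with carbachol in lithium chloride buffer; plate controls were DMSO basal wells for no effect and reference inhibitor wells for full effect; higher means more IMPase inhibition seen as more IP1 and lower FRET ratio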
# Target sequence (P97697 whole entry, looked up): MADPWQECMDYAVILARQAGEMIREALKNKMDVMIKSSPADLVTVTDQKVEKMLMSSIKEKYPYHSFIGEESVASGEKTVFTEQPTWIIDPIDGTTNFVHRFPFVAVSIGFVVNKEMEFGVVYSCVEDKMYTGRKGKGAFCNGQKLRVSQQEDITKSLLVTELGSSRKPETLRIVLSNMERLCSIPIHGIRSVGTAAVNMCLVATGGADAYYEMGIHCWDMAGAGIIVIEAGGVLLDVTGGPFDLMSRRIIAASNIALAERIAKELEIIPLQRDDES
#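 The IP-One HTRF competitive assay in carbachol-stimulated CHO-M1 cells quantifies cellular IP1. Compounds spanned up to 46 uM final, and activity is expressed as AC50 from concentration-response fits of the ratio and donor data.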
# * hit, by the source's call; ? = inconclusive; . = no result given; [ ] = another dose, or the depositor's remark. Unless noted, calls come from the whole dose curve; as a rule, active = well fitted curve in the direction sought with a large enough effect; inconclusive = small, poorly fitted or top-dose-only effect, or another doubt; inactive = no such curve, though single readings can be large; an effect the other way counts as inactive or inconclusive. Unless noted, % is set by controls: 0 for no effect and ±100 for the full control effect.
SMILES,ALOX15B inhib,PNC inhibitor,IMPase Li cell,12-hLO inh,IMPase inh
Cc1cc(NCCCO)n2nc(-c3cccs3)cc2n1,.,.,2.7%,.,.
CCOC(=O)C1CCN(C(=O)Nc2ccc3c(c2)nc(C)n3C)CC1,1.4%,36.7,34.4%[38.3 µM],1.0%,-2.4
CCCCCCCCCCOC(=O)c1csc2nnsc12,.,-100.0*,8.9%,0.6%,-4.9
O=C(Cn1[nH]c(=O)c2ccccc2c1=O)OCC(=O)N1CCCc2ccccc21,0.2%,-97.4*,-0.2%[38.3 µM],-2.0%,6.3
Cc1cc2cc(CNS(=O)(=O)c3ccc4ccccc4c3)ccc2n1C,-7.8%,-101.8*,-5.5%[38.3 µM],3.0%,-15.0
CCCNC(=O)NS(=O)(=O)c1cnccc1Sc1ccc(Cl)cc1,-1.1%,12.9,3.7%[38.3 µM],3.4%,4.8
CCCn1c(C)nc2c(NCCCCN(C)C)nc(C)nc21,2.3%,.,-5.6%,-0.2%,.
COc1ccccc1NC(C)=O,3.5%,2.9,-3.3%[38.3 µM],0.4%,9.0
COc1ccc(/C(C)=N\NS(C)(=O)=O)c(OC)c1,.,-83.7*,0.2%,2.9%,.
COc1ccc(OCc2cccc(C(=O)Nn3cc([N+](=O)[O-])cn3)c2)cc1,.,-98.6*,8.6%,-3.0%,5.8
CN(C)/C=C1/C(=O)N(c2ccc([N+](=O)[O-])cc2)N=C1c1ccccc1,.,?,8.4%,-10.4%,.
O=C(Nc1ccc(C(F)(F)F)cc1)c1cc(-c2cccnc2)nc2ccc(Br)cc12,3.1%,-1.0,-19.4%[38.3 µM],0.9%,-2.0
Cc1cccc(Oc2nc3ccccn3c(=O)c2/C=C(\C#N)C(=O)NC2CCS(=O)(=O)C2)c1 (stereo not given),.,-104.1*,0.2%,-4.8%,.
Cc1cccc(NCCC#N)c1,.,-134.0*,-10.0%,-3.1%,.
Cn1c(CN2CCCCC2)nc2cc(NS(=O)(=O)c3ccc(Cl)cc3)ccc21,8.3%,-6.8,26.2%[38.3 µM],-20.0%,13.7
C=CCON1C(=O)c2ccccc2C1=O,-1.3%,-110.7*,-12.7%[38.3 µM],4.7%,1.2
CC1(C)Cc2c(sc3nn[nH]c(=O)c23)CO1,-15.1%,-84.7*,0.3%[38.3 µM],3.4%,-6.6
CCC(C)NC(=O)C1CCC(=O)N(c2cc(OC)c(OC)c(OC)c2)C1c1ccc(OC)cc1 (stereo not given),.,-100.0*,2.9%,4.2%,?
CC(C)CNC1=CC(=O)CC(c2ccco2)C1 (stereo not given),-15.7%,-80.9*,8.3%[38.3 µM],-16.7%,-1.8
N#Cc1cc(Oc2cccnc2)c(Oc2cccnc2)cc1C#N,-0.1%,-111.3*,27.8%[38.3 µM],6.5%,?
Cc1ccc(CCNC(=O)C23C[C@H]4C[C@@H](C2)CC(n2nnc(C)n2)(C4)C3)cc1,.,.,3.3%,.,.
O=C(OCc1cc2ccccc2[nH]c1=O)c1ccccc1,3.8%,5.9,7.4%[38.3 µM],-3.9%,3.8
Cc1ccc(C#N)c(SCC(=O)Nc2nccs2)n1,.,.,12.6µM*,.,.
CCCCc1nc2ccccc2c(NC(=O)CN2CCCC2)c1CCC,.,-100.0*,6.2%,-5.6%,3.3
Cc1ccccc1-n1c(=O)c2c3c(sc2n2cnnc12)CCCC3,.,.,.,.,4.2
SMILES,ALOX15B inhib,PNC inhibitor,IMPase Li cell,12-hLO inh,IMPase inh
COc1ccc(CCNC(=S)Nc2cc(C)ccc2C)cc1,25.1µM*,2.8,39.5%[38.3 µM],7.94µM*,0.9
O=C(CSc1nc2ccccc2c(=O)n1Cc1ccccc1)NCc1ccco1,-12.6%,53.8,10µM*,4.3%,-20.5
c1ccc2c3c([nH]c2c1)[C@@H]1[C@H]2CC[C@H]([C@H]4CCCN[C@H]42)N1CC3,38.2%[25.6 µM],.,7.6%,-1.4%[25.6 µM],3.6[20.6 µM]
O=C(NC(Cc1c[nH]c2ccccc12)C(=O)O)c1cccs1 (stereo not given),.,.,-0.3%,.,.
COc1ccc(C2C3=C(CCCC3=O)Nc3nc(C(F)(F)F)nn32)c(OC)c1OC (stereo not given),-1.1%,-87.8*,6.4%[38.3 µM],-6.0%,5.5
O=C(O)C(Cc1ccccc1)N1C(=O)/C(=C/c2cccc3ccccc23)SC1=S (stereo not given),20µM*,45.2,17.9%,-4.3%,4.7
Cc1ccc(-c2cc(-c3ccc(Cl)cc3)c(C#N)c(N)n2)o1,6.31µM*,-23.4,-0.2%[38.3 µM],11.2µM*,1.5
COc1ccc(-n2c(-c3cccc(C)c3[N+](=O)[O-])n[nH]c2=S)cc1,?,-109.4*,15.6%[38.3 µM],-1.9%,7.6
C[C@H](O)CON1C(=O)c2ccccc2C1=O,.,.,14.5%,.,.
COC(=O)c1cc(Br)c(=O)n(-c2cc(C)on2)c1,-1.2%,-23.8,10µM*,-1.9%,?
COc1ccccc1CCNC(=O)c1cc(-c2ccccn2)nc2ccc(Br)cc12,.,.,12.6µM*,.,.
CCOC(=O)C(NCc1ccccn1)(NC(=O)c1cccnc1)C(F)(F)F (stereo not given),39.5%,-86.1*,17.2%[38.3 µM],10.2%,12.9
Cc1cc(C)c(S(=O)(=O)N(C)CC(N)=O)c(C)c1,9.6%[2.29 µM],-84.9*,3.4%[38.3 µM],4.4%,2.8
CC(C)[C@H](Nc1ccc(S(=O)(=O)N2CCOCC2)cc1[N+](=O)[O-])C(=O)OCC(N)=O,.,2.5,1.9%,-2.5%,.
Cc1ccc(NC(=O)C2CCN(S(=O)(=O)c3c(C)noc3C)CC2)c(C)c1,.,.,.,.,8.5
COc1ccc(CNc2ccnc(-c3ccc(N(C)C)cc3)n2)c(OC)c1,18.6%,.,5.3%,.,.
N#Cc1ccc(CSc2nnc(NC(=O)c3ccc4ncsc4c3)s2)cc1,.,.,7.94µM*,.,.
COC(=O)[C@H](COC(C)(C)C)NC(=O)O[C@H]1C(=O)c2ccc(OC)cc2O[C@@H]1c1ccc2c(c1)OCO2,.,.,21.2%,.,.
COCCNC(=O)c1ccc(Cc2nc3ccccc3[nH]2)cc1,.,.,.,-0.9%,.
CCNc1ncc2nc(-c3cc(F)cc(F)c3)c(=O)n(-c3ccccc3)c2n1,-2.1%,.,?,-8.9%,.
N#C/C(=C\c1ccc(-c2cc(Cl)ccc2Cl)o1)C(=O)Nc1ccccc1C(=O)O,.,.,.,.,5.4
CCc1ccccc1Nc1nc2cc(Cl)c(Cl)cc2nc1-n1nc(C)cc1C,.,.,.,.,2.7
COc1ccccc1-c1nccc(N2CCN(C)CC2)n1,21.4%,.,15.1%,.,.
COc1ccc(/C=C(/C#N)c2cccnc2)cc1OC,.,121.3,-3.4%,-3.1%,.
CCOC(=O)C1=C(c2ccccc2)N2CCS(=O)(=O)N=C2S1,8.6%,-83.3*,18.6%[38.3 µM],-1.5%,-2.9
O=c1[nH]c(-c2ccco2)nc2sc3c(c12)CCCC3,.,-116.4*,5.5%,-5.7%,.
